Screens from PubChem BioAssay.
Hits are enriched below; roughly 12% of the tested compounds scored in any of these assays.
L3MBTL1 block = qHTS Assay for the Inhibitors of L3MBTL1. Lethal(3)malignant brain tumor-like protein 1 (Homo sapiens), Q9Y468. AlphaScreen L3MBTL1–H3K9me1 peptide binding. Potency, µM (top dose mostly 57.1 µM), most hits filed as inhibitors. 0.66% of 230,000 active; further: nearly all actives have a fitted effect of over 60% in size
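L3MBTL1 50 nM + b-AHA-H3(1-15)K9me1 75 nM, 30 min RT; compound added, 30 min RT; streptavidin donor/Ni-chelate acceptor beads 10 ug/mL each final, 30 min RT dark; AlphaScreen read.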
G9a block = qHTS Assay for Inhibitors of Histone Lysine Methyltransferase G9a | Histone-lysine N-methyltransferase EHMT2 (Homo sapiens), Q96KQ7 | G9a H3K9 monomethylation, AlphaScreen, 2 h | Potency, µM (top dose mostly 102 µM), actives largely listed as inhibitors | 8.8% of 350,000 active | AID 504332, 2011; further: nearly all actives have a fitted effect of over 75% in size
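AlphaScreen detection with an anti-monomethyl H3K9 antibody quantified product after a 2 h room-temperature reaction containing 500 nM biotinylated H3K9 peptide, 20 µM SAM and 20 nM enzyme, which had been preincubated 15 min with compound.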
Sfp inh = qHTS Assay for Inhibitors of Bacillus subtilis Sfp phosphopantetheinyl transferase (PPTase); 4'-phosphopantetheinyl transferase ffp (Bacillus subtilis), Q9F4F7; Biochemical Sfp PPTase activity, qHTS; Potency, µM, usual class: inhibitors; 3.5% of 310,000 active; AID 1490, 2009;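 further: the enzyme is Sfp with the accession as filed and its product quenches rhodamine fluorescence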
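Buffer: 50 mM Hepes-Na pH 7.6, 10 mM MgCl2, 0.01% Nonidet P-40, 0.01% BSA. Enzyme 15 nM, pre-exposed to compound 15 min; substrates then added and fluorescence change tracked over 30 min.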
HP1b binding inh = HTS for Inhibitors of HP1-beta Chromodomain Interactions with Methylated Histone Tails. AlphaScreen HP1-beta / biotin-H3K9me3 peptide binding. Potency, µM (titrated, usually from 114 µM), most hits filed as inhibitors. 0.56% of 390,000 active; further: nearly all actives have a fitted effect of over 70% in size
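AlphaScreen: HP1-beta (50 nM) preformed 30 min with biotin-H3(1-18)K9me3 peptide (50 nM) in PBS pH 7.4, 0.01% Tween-20. Compound added for 30 min at RT, then streptavidin donor/nickel chelate acceptor beads (10 ug/mL) for 30 min.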
BAZ2B block = qHTS Assay for Inhibitors of BAZ2B; AlphaScreen BAZ2B-H3K14Ac peptide displacement; Potency, µM (doses to about 114 µM), most hits filed as inhibitors; 4.4% of 360,000 active; further: nearly all actives have a fitted effect of over 60% in size
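Compounds, titrated to a top concentration of 110 uM, were incubated 30 min at room temperature with preformed BAZ2B/acetyl-K14 H3 peptide complex (50 nM each). Proximity signal was measured by AlphaScreen after 20 min with beads.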
JMJD2A Tudor inh = qHTS Assay for Inhibitors of JMJD2A-Tudor Domain; AlphaScreen JMJD2A-Tudor / H3K4me3 peptide binding; Potency, µM (highest dose often 114 µM), hits mostly inhibitors; 4.4% of 390,000 active; further: nearly all actives have a fitted effect of over 50% in size
Target sequence (O75164 whole entry, looked up, the tested form may be a part): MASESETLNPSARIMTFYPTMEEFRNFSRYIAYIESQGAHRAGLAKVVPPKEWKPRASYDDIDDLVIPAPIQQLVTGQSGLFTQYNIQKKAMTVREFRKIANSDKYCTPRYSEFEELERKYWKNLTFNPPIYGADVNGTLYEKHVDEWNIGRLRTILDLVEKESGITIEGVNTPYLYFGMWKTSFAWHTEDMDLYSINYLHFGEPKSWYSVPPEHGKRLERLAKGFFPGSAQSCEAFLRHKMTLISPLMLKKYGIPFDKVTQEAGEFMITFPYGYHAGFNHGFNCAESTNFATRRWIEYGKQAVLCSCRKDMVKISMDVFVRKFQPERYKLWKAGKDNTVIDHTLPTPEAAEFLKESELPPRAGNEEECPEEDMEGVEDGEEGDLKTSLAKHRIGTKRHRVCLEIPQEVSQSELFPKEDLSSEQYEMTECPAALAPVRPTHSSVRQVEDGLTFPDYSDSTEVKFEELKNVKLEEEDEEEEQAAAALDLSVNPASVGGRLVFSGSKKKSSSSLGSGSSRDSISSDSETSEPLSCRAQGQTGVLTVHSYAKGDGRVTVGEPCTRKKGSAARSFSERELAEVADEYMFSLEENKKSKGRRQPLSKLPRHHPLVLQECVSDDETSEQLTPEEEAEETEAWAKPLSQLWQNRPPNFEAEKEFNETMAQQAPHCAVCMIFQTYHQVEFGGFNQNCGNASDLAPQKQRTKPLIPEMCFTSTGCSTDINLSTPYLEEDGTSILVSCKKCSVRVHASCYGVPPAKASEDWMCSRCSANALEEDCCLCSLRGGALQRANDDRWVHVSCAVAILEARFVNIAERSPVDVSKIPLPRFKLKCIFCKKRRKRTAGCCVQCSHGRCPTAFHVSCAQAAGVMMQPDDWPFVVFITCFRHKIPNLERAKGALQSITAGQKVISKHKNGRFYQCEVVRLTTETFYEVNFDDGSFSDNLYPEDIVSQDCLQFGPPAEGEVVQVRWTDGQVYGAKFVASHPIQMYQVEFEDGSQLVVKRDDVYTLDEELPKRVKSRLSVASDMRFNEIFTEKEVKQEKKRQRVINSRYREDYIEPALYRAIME
Of the large screens only hits and unclear results are named; the others gave an inactive call. The call rests on the fitted dose curve; in most records, active means well fitted curve in the direction sought with a large enough effect; inconclusive means small, poorly fitted or top-dose-only effect, or another doubt; inactive means no such curve, though single readings can be large; an effect the other way counts as inactive or inconclusive.

O=C(CNC(=O)N1CC(=O)Nc2ccccc21)Nc1ccc(Cl)cc1	none (no result: L3MBTL1 block, G9a block)
C/C=C/C=C\C(=O)Nc1cccc(C2=NOC3(C2)C[C@H](C(N)=O)N(C(=O)/C=C/C)C3)c1 (some centres not stated)	G9a block inconclusive, Sfp inh 22µM, HP1b binding inh inconclusive, JMJD2A Tudor inh 79µM (no result: L3MBTL1 block)
c1csc(CNc2cc(-c3ccoc3)ncn2)c1	Sfp inh 31.6µM (no result: L3MBTL1 block, HP1b binding inh, BAZ2B block, JMJD2A Tudor inh)
Cc1ccc(NC(=O)Cn2cc(C(F)(F)F)cc(Cl)c2=O)cc1S(=O)(=O)N1CCCCC1	G9a block 50µM (no result: Sfp inh)
COc1ccc(Oc2ncc3nc(-c4ccccc4)c(=O)n(C4CC4)c3n2)cc1	none (no result: L3MBTL1 block, HP1b binding inh, BAZ2B block, JMJD2A Tudor inh)
O=C(NCCc1nc2ccccc2n1CCCOc1ccc2ccccc2c1)C1CCCCC1	none (no result: L3MBTL1 block, G9a block, Sfp inh, BAZ2B block)
COc1cc2[nH]c(=O)n(CCCCCC(=O)NCCc3ccccc3)c(=O)c2cc1OC	none (no result: L3MBTL1 block, Sfp inh)
O=C(Cc1ccc(S(=O)(=O)N2CCCC2)s1)N1CCN(c2ccccc2)CC1	L3MBTL1 block inconclusive, G9a block inconclusive (no result: BAZ2B block)
CCOc1ccc(CNC(=O)CCCn2c(=O)c3cccn3c3ccc(F)cc32)cc1	none (no result: L3MBTL1 block, Sfp inh)
Nc1n[nH]c(N)c1N=Nc1cccc(F)c1	G9a block inconclusive, BAZ2B block 40µM, JMJD2A Tudor inh inconclusive
Nc1ccccc1Nc1c(F)c(F)nc(F)c1Cl	G9a block 12.6µM, BAZ2B block inconclusive (no result: L3MBTL1 block)
O=C(CCCC(=O)NN=Cc1ccc(Cl)cc1Cl)NN=Cc1ccc(Cl)cc1Cl	none (no result: L3MBTL1 block, G9a block, Sfp inh, BAZ2B block)
CCCCCn1cnc2c(=S)nc(N)[nH]c21	G9a block 8.9µM, Sfp inh 2.5µM, HP1b binding inh inconclusive, BAZ2B block inconclusive, JMJD2A Tudor inh 18µM (no result: L3MBTL1 block)
CN(CCN1CCOCC1)C(=O)CC1C(=O)NCCN1Cc1ccccc1C(F)(F)F (configuration not stated)	G9a block 45µM (no result: L3MBTL1 block)
Cc1ccc(C)c2[nH]c(=O)c(C(c3nnnn3Cc3ccco3)N3CCc4ccccc4C3)cc12 (configuration not stated)	G9a block 31.6µM, Sfp inh 20µM
CC(=O)N(CCC(Cc1ccccc1)c1ccco1)Cc1ccco1 (configuration not stated)	G9a block inconclusive, Sfp inh 45µM, BAZ2B block inconclusive (no result: L3MBTL1 block)
COc1cccc(-c2ccc3ncnc(N4CCN(C)CC4)c3c2)c1	none (no result: L3MBTL1 block, HP1b binding inh, BAZ2B block, JMJD2A Tudor inh)
CCCCNc1c(-c2ccc(SC(C)CC)c(OC)c2)nc2ccc(C)cn12 (configuration not stated)	BAZ2B block 50µM, JMJD2A Tudor inh inconclusive (no result: Sfp inh)
Cc1cccc(OCCOCCN2CCOCC2)c1C	none (no result: L3MBTL1 block)
CCCCCCCCCCCC(=O)[O][Sn]([CH2]CCC)([CH2]CCC)[O]C(=O)CCCCCCCCCCC	none (no result: L3MBTL1 block, HP1b binding inh, BAZ2B block, JMJD2A Tudor inh)
O=C(CSc1nnc(Cc2cc(=O)[nH]c(=O)[nH]2)n1-c1ccc(Cl)cc1)NC1CCCC1	G9a block 40µM
CN1/C(=C/c2cc[n+](C)c3ccccc23)C=Cc2ccccc21	G9a block 35.5µM, HP1b binding inh inconclusive, BAZ2B block 28.2µM, JMJD2A Tudor inh 28.2µM (no result: L3MBTL1 block)
Cc1ccc(-c2onc3ccc(Cl)cc23)cc1	none
COc1ccc(N2CCN(C(=O)c3nc(-c4ccc(Cl)cc4)n4c3CCCCC4)CC2)cc1	G9a block 11.2µM, HP1b binding inh inconclusive, BAZ2B block 44.7µM, JMJD2A Tudor inh 35.5µM (no result: L3MBTL1 block, Sfp inh)
Cc1ccc(-c2nc(CS(=O)CC(=O)NCCc3ccc(Cl)cc3)c(C)o2)cc1 (configuration not stated)	BAZ2B block inconclusive (no result: L3MBTL1 block, Sfp inh)
Cn1c(=O)c(C(=O)CN2CCc3ccccc32)c(N)n(Cc2ccccc2)c1=O	G9a block 35µM, JMJD2A Tudor inh 50µM
Cc1ccc(NC(=S)Nc2cccc3ccccc23)cc1	BAZ2B block inconclusive (no result: L3MBTL1 block, G9a block)
COc1ccc(NC(=O)c2ccc3c(c2)NC(=O)CS3)cc1	G9a block inconclusive, JMJD2A Tudor inh 56.2µM (no result: Sfp inh)
CCOC(=O)c1ccc(S(=O)(=O)Nc2ccc(N3CCOCC3)cc2)cc1	G9a block 79µM (no result: L3MBTL1 block)
